{"source": "PubChem BioAssay (NCATS)", "note": "Results filed as inconclusive are left out. Active and inactive are the calls of the source. Calls come from the whole dose curve; as a rule, active = well fitted inhibition curve with a large enough effect; inconclusive = small, poorly fitted or top-dose-only effect; inactive = no such curve, though single readings can be large or run the other way. % is set by controls: 0 for no effect and ±100 for the full control effect; potency is the fitted concentration of half-maximal effect.", "data": [{"target": "Cytochrome P450 2C9 (Homo sapiens) (UniProt P11712)", "sequence (P11712 whole entry, looked up)": "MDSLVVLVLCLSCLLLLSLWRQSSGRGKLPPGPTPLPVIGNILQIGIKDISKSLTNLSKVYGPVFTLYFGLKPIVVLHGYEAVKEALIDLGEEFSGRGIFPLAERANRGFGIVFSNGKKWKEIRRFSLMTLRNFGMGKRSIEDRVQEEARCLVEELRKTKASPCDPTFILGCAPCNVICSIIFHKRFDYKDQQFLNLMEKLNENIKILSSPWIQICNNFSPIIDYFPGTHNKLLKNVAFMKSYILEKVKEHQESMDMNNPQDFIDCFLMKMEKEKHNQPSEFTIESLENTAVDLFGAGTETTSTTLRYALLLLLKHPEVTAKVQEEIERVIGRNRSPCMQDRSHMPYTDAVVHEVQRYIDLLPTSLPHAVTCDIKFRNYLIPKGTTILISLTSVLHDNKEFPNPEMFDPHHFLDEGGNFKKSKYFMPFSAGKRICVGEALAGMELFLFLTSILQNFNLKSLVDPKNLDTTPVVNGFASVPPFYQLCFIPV", "test": "qHTS for inhibitors of CYP2C9 against the NCATS DSHEA and TCM libraries (AID 1919973);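 for activity change, negative = inhibition: luminogenic pro-luciferin CYP2C9 substrate turned into luciferin with NADPH regeneration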", "conditions": "recombinant CYP2C9 enzyme activity, luminescence; series mostly up to 34.1 µM; activity change, negative = inhibition: at the top concentration", "description": "Assay Development and Screening Technology Laboratory (ADST)\nNational Center for Advancing Translational Sciences (NCATS), Rockville, MD\nNational Institute of Health (NIH), Bethesda, Maryland\nDietary Supplements and Natural Products have minor oversight of their safety and efficacy. We assembled a collection of Dietary Supplements and Natural Products (DSNP) as well as Traditional Chinese Medicinal (TCM) Plant extracts, which were screened against an in vitro panel of assays, including a liver cytochrome p450 enzyme panel, CAR/PXR signaling pathways, and P-gp transporter assays, to assess their activity. This pipeline facilitated the interrogation of Natural Product-Drug Interaction (NaPDI) through prominent metabolizing pathways. In addition, we compared the activity profiles of the DSNP/TCM substances with those of an approved drug collection. Many of the approved drugs have well-annotated mechanisms of action (MOA) while the MOAs for most of the DSNP and TCM samples remain unknown. Based on the premise that compounds with similar activity profiles tend to share similar targets or MOA, we clustered the library activity profiles to identify overlap with the NCATS Pharmaceutical Collection to predict the MOAs of the DSNP/TCM substances. Overall, we highlight four significant bioactivity profiles (measured by p-values) as examples of this prediction. To assess broad cytotoxicity, we employed screening against a HepG2 cell line. In addition, transporter-mediated drug interactions are utilized in the characterization of DDIs using a P-glycoprotein (P-gp) assays. To profile potential P-gp activity, a differential cell viability was measured against two cell lines: a parental KB-3-1 human cervical adenocarcinoma cell line and the drug-resistant subline KB-8-5-11 that overexpresses P-gp.\nTo this end, we profiled both collections for potential CAR and/or PXR activity, employing a previously published 1536-well qHTS assay.\n[1] Lee TD, et al. A High-Throughput Screen of a Library of Therapeutics Identifies Cytotoxic Substrates of P-glycoprotein. Mol Pharmacol. Nov 2019;96(5):629-640. doi:10.1124/mol.119.115964\nPROTOCOL TABLE (as described by Inglese J, Shamu CE and Guy RK. 2007)\nSEQUENCE No. (e.g., 1, 2, 3, etc.); […] (e.g., Cells, Incubation, Reagent, etc.); VALUE; DESCRIPTION.\n1; Reagent; 2 uL; cytochrome P450 enzyme and luciferin substrate or buffer only, white solid-bottom Greiner plate.\n2; Compounds and control; 16 nL; Kalypsis pintool (Wako USA) equipped with a 1536-well pin head to transfer to the assay plates.\n3; Incubation; 15 min; room temperature.\n4; Reagent; 2 uL; nicotinamide adenine dinucleotide phosphate (NADPH).\n5; Incubation; 30 - 45 min; room temperature in the dark.\n6; Reagent; 4 uL; P450-Glo assay detection reagent.\n7; Centrifuge; 1000 RPM; 15 seconds.\n8; Incubation; 30 min; room temperature.\n9; Read; Luminescence; ViewLux plate reader.\nNOTES (numbers refer to Sequence numbers above)\n1. A 2 uL mixture of corresponding enzymes and luciferin substrate (final concentrations CYP enzyme-specific and pro-luciferin substrate-specific) or minus-enzyme (assay buffer conditions supplied by the manufacturer for respective enzyme isoform; typically, 100 mM KPO4) and luciferin substrate were dispensed using a BioRAPTR FRD (Beckman Coulter, Brea, CA) into columns of a 1536-well white solid-bottom medium binding plate (Greiner Bio-One, Monroe, NC). Five isoforms of cytochrome P450 were used (CYP1A2, CYP2C9, CYP2C19, CYP2D6, and CYP3A4).\n2. Substances (final concentrations of most substances ranged from 19.5 nM to 39.8 uM) and controls (CYP-specific) were transferred (16 nL) via pintool (Wako Automation, Richmond, VA). Intraplate controls furafylline (CYP1A2), sulfaphenazole (CYP2C9), ketoconazole (CYP2C19), quinidine (CYP2D6), and ketoconazole (CYP3A4) were used correspondingly.\n3. Assay plates were incubated at room temperature for 15 min.\n4-5. […]", "values": [{"compound": "O=S(=O)(O)O", "activity change, negative = inhibition": "7.41% [at 58.3 µM] (inactive)"}, {"compound": "COC1=C[C@@]23CCN(C)[C@H](Cc4ccc(OC)c(O)c42)C3=CC1=O", "activity change, negative = inhibition": "-7.63% (inactive)"}, {"compound": "N#CC(O[C@@H]1O[C@H](CO[C@@H]2O[C@H](CO)[C@@H](O)[C@H](O)[C@H]2O)[C@@H](O)[C@H](O)[C@H]1O)c1ccccc1", "note": "(stereo partly specified)", "activity change, negative = inhibition": "-19.4% (inactive)"}, {"compound": "C=C[C@H]1CN2CCc3c([nH]c4ccccc34)[C@H]2C[C@@H]1/C(=C\\OC)C(=O)OC", "Potency": "3.16 µM (active)"}, {"compound": "COC1=CC(=O)OC(CCc2ccccc2)C1", "note": "(stereo unspecified)", "activity change, negative = inhibition": "-22.5% (inactive)"}, {"compound": "C=CCc1ccc2c(c1)OCO2", "activity change, negative = inhibition": "17.7% (inactive)"}, {"compound": "C=C[C@H]1CN2CC[C@@]3(C(=O)Nc4ccccc43)[C@@H]2C[C@@H]1/C(=C\\OC)C(=O)OC", "activity change, negative = inhibition": "-1.49% (inactive)"}, {"compound": "CCCCCCCCCCCCCCCCCCCC(=O)O", "Potency": "15.8 µM (active)"}, {"compound": "COC(=O)C1=CO[C@@H](C)[C@@H]2CN3CC[C@@]4(C(=O)Nc5ccccc54)[C@@H]3CC12", "note": "(stereo partly specified)", "activity change, negative = inhibition": "-18% (inactive)"}, {"compound": "COc1ccc2c(c1O)-c1c(OC)c(OC)cc3c1[C@H](C2)N(C)CC3", "activity change, negative = inhibition": "-23.5% (inactive)"}, {"compound": "COc1cc2c(cc1O)CC1c3c(cc(O)c(OC)c3-2)CCN1C", "note": "(stereo unspecified)", "Potency": "10 µM (active)"}]}]}
